Reference: PubChem BioAssay (Tox21)
Records with an inconclusive call do not appear. Calls of active or inactive are those of the source. Unless noted, the call rests on the fitted dose curve; in most records, active means well fitted curve in the direction sought with a large enough effect in the repeat runs; inconclusive means weak or mixed curves; inactive means no such curve, though single readings can be large; an effect the other way counts as inactive or inconclusive.

Experiments:
[1] = qHTS assay to identify small molecule agonists of the sonic hedgehog signaling (Shh) pathway (AID 1259368; calls by dose curve; further: series mostly up to about 92 µM; nearly all actives have a fitted effect of over 15% in size)
Method in brief: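 NIH/3T3-derived 3T3Gli1-Luc cells carrying a stably integrated Gli1 response element–firefly luciferase reporter were plated, left 4 hr at 37 C, then given compounds in DMSO for 24 hr. Luminescence was read 30 min after adding luciferase reagent.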

[2] = qHTS assay to identify small molecule antagonists of the sonic hedgehog signaling (Shh) pathway (AID 1259369; calls by dose curve; further: nearly all actives have a fitted effect of over 45% in size)
Method in brief: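 NIH/3T3-derived 3T3Gli1-Luc cells with stably integrated Gli1-Luc reporter were preincubated 4hr at 37 C, then given compounds in DMSO plus Shh conditioned medium and incubated 24hr. Firefly luciferase luminescence read after 30min reagent at room temperature.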

[3] = target: Estrogen receptor beta (Homo sapiens) (UniProt Q92731); assay: qHTS assay to identify small molecule agonists of the estrogen receptor beta (ER-beta) signaling pathway (AID 1259377; active means well fitted activation curve with a large enough effect in the signal ratio in the repeat runs, not every such curve was filed as active; the % refers to the signal ratio)
Sequence of Estrogen receptor beta (Homo sapiens) (Q92731 whole entry, looked up): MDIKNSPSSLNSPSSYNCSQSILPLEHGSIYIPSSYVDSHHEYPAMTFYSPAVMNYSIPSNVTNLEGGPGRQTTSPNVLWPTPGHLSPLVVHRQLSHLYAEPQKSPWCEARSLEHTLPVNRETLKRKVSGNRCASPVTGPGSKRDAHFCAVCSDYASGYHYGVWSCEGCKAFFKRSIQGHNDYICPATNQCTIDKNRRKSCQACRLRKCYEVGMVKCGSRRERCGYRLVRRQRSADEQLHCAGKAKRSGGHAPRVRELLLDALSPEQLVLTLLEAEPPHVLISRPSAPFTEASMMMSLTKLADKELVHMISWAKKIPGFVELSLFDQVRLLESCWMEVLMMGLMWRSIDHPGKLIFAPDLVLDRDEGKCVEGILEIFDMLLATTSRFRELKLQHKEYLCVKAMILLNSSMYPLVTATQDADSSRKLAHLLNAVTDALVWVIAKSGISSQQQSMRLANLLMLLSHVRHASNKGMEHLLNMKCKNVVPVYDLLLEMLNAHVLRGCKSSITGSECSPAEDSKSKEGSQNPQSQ
Method in brief: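 Reporter cells (HEK293T, ER-beta-UAS-bla) receive compounds or DMSO after a 6 hr pre-incubation. They then incubate 16 hr at 37C/5% CO2, and fluorescence from LiveBLAzer B/G substrate is measured after 2 hours at room temperature.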

[4] = target: Estrogen receptor beta (Homo sapiens) (UniProt Q92731); assay: qHTS assay to identify small molecule antagonists of the estrogen receptor beta (ER-beta) signaling pathway (AID 1259378; active means well fitted inhibition curve with a large enough effect in the signal ratio in the repeat runs, not every such curve was filed as active; the % refers to the signal ratio)
Method in brief: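 Antagonist mode: compounds added to beta-lactamase reporter HEK293T ER-beta-UAS cells stimulated with E2 (1nM final), 16 hr at 37C. LiveBLAzer B/G FRET substrate, 2 hours room temperature, fluorescence read-out.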

[5] = qHTS assay to identify small molecule agonists of the androgen receptor (AR) signaling pathway in the presence of an antagonist - cell viability counter screen (AID 1259379); further: series mostly up to about 92 µM; nearly all actives have a fitted effect of over 25% in size
Method in brief: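 MDA-kb2 human breast carcinoma cells (stable MMTV-luciferase, AR/GR responsive) were seeded 3,000 cells/well, pre-incubated 5 hr at 37C without CO2, then given 3.0uM nilutamide and compounds at 15 concentrations for 16 hr. Viability was read by CellTiter-Fluor fluorescence.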

[6] = qHTS assay to identify small molecule agonists of the estrogen receptor beta (ER-beta) signaling pathway - cell viability counter screen (AID 1259380); further: nearly all actives have a fitted effect of over 30% in size
Method in brief: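 ER-beta-UAS-bla HEK293T cells in medium with 2% charcoal-stripped FBS were preincubated 6 hr at 37C, dosed with compound in DMSO for 16 hr, then after the bla read, CellTiter-Glo was added for 30 min at room temperature; luminescence recorded.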

[7] = qHTS assay to identify small molecule antagonists of the estrogen receptor beta (ER-beta) signaling pathway - cell viability counter screen (AID 1259382);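 further: HEK293T cells carrying ER-beta-UAS-bla reporter stimulated with estradiol; series mostly up to about 92 µM; nearly all actives have a fitted effect of over 55% in size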
Method in brief: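 ER-beta-UAS-bla HEK293T cells (2,000/well, 2% charcoal-stripped FBS) were pre-incubated 6 hr at 37C, then given compound plus 1nM final 17-beta-estradiol for 16 hr. Viability was read in the same wells by CellTiter-Glo luminescence after 30 min at room temperature.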

[8] = target: Estrogen receptor (Homo sapiens) (UniProt P03372); assay: qHTS assay to identify small molecule agonists of the estrogen receptor alpha (ER-alpha) signaling pathway in the presence of an antagonist (AID 1259383; calls by dose curve; further: top concentration of the series differs between compounds; nearly all actives have a fitted effect of over 15% in size)
Sequence of Estrogen receptor (Homo sapiens) (P03372 whole entry, looked up): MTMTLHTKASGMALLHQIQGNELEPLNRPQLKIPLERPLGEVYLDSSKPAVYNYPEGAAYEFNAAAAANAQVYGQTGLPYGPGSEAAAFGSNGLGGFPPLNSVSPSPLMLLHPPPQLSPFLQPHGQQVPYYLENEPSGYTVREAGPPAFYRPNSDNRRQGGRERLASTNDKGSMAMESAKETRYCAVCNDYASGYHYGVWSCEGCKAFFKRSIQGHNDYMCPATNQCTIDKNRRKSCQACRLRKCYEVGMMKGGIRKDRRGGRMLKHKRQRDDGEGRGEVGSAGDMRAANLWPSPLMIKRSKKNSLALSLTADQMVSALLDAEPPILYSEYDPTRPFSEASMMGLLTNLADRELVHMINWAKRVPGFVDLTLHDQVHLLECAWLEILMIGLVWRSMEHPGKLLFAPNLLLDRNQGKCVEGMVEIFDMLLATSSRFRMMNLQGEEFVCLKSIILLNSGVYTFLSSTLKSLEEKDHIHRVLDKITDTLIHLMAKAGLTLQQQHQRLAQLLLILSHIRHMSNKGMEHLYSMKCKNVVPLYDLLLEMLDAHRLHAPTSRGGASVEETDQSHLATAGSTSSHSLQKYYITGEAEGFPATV
Method in brief: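 VM7Luc4E2 cells (endogenous full-length ER-alpha, 4×ERE-luciferase) were precultured 5 days in phenol red-free medium with 10% charcoal-stripped FBS, given 10.0nM ICI-182,780 (final), then treated with compounds at 15 concentrations for 22hr at 37C; luminescence read with ONE-Glo.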

[9] = qHTS assay to identify small molecule agonists or antagonists of the thyroid stimulating hormone receptor (TSHR) signaling pathway - wild type cell line counter screen (AID 1259384; calls by dose curve)
Method in brief: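 Counter screen in untransfected Hek293: compounds (15-point titration, triplicate) plus phosphodiesterase inhibitor Ro20-1724 added after 18 h plating; 30 min RT. Intracellular cAMP via competitive d2/cryptate immunoassay, 1 h incubation.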

[10] = target: Thyrotropin receptor (Homo sapiens) (UniProt P16473); assay: qHTS assay to identify small molecule antagonists of the thyroid stimulating hormone receptor (TSHR) signaling pathway (AID 1259385; calls by dose curve; further: nearly all actives have a fitted effect of over 20% in size)
Sequence of Thyrotropin receptor (Homo sapiens) (P16473 whole entry, looked up): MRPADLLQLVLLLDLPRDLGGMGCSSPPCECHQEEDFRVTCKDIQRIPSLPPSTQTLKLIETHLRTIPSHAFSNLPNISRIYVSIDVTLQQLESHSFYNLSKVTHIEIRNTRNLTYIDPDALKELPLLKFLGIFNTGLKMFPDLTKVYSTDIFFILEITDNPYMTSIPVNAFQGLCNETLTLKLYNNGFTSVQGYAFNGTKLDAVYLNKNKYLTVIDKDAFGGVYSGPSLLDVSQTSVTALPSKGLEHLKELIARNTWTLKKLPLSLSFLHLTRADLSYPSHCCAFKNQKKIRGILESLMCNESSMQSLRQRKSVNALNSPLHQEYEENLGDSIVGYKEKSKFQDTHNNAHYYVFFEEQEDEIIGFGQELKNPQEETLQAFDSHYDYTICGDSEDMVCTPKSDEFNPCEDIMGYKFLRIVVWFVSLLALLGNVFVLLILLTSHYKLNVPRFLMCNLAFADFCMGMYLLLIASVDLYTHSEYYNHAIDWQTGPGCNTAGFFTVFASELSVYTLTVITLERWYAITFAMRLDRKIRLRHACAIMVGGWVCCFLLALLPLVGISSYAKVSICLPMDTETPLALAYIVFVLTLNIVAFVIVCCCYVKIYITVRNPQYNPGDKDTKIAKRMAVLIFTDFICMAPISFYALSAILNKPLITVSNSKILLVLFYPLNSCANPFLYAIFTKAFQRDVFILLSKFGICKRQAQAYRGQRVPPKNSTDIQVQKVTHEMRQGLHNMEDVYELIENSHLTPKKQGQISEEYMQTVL
Method in brief: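 Antagonist mode: compound-treated TSHR-expressing HEK293 cells were stimulated with 1.5 ng/mL TSH (final) in presence of Ro20-1724 for 30 min at RT. HTRF cAMP detection after 1 h; each compound tested at 15 concentrations, triplicate.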

[11] = qHTS assay to identify small molecule agonists of the estrogen receptor alpha (ER-alpha) signaling pathway in the presence of an antagonist - cell viability counter screen (AID 1259386);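 further: series mostly up to about 92 µM; cells exposed to compounds for 22 h at 37 °C before the viability read; nearly all actives have a fitted effect of over 30% in size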
Method in brief: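 VM7Luc4E2 cells (endogenous full-length ER-alpha, 4×ERE-luciferase) were held 5 days in phenol red-free medium with 10% charcoal-stripped FBS, plated, then given 10.0nM ICI-182,780 and compounds at 15 concentrations for 22hr at 37C; viability read by CellTiter-Fluor fluorescence.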

[12] = target: Progesterone receptor (Homo sapiens) (UniProt P06401); assay: qHTS assay to identify small molecule agonists of the progesterone receptor (PR) signaling pathway (AID 1346784; calls by dose curve; further: nearly all actives have a fitted effect of over 30% in size)
Sequence of Progesterone receptor (Homo sapiens) (P06401 whole entry, looked up): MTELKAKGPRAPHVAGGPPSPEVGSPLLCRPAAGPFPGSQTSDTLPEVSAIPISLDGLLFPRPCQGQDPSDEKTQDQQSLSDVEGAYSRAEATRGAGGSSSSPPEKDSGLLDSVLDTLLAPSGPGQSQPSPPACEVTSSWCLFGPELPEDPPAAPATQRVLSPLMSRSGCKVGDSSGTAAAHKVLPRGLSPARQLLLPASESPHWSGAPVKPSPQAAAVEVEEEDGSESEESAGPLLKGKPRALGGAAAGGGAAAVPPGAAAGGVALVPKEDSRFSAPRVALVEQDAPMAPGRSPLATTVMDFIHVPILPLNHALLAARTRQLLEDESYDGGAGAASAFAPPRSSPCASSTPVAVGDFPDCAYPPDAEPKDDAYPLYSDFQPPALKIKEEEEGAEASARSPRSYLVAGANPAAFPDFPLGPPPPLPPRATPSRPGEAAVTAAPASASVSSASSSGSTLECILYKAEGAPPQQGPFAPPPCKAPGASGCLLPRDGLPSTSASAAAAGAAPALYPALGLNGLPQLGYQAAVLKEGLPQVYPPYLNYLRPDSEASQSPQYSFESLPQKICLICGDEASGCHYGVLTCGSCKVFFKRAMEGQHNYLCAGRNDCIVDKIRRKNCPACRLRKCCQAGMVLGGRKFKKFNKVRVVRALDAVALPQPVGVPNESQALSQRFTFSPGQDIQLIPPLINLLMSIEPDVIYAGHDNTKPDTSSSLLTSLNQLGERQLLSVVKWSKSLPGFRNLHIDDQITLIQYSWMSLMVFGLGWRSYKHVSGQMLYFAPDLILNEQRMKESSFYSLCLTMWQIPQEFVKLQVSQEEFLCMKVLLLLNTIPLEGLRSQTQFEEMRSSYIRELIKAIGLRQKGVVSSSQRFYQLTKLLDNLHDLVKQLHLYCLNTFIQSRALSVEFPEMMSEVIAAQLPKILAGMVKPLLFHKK
Method in brief: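 Reporter assay, GripTite PR-UAS-bla HEK 293T cells: 16 hr exposure to DMSO-dissolved compounds at 37C, 5% CO2, in steroid-depleted (2% charcoal-stripped FBS) medium; beta-lactamase measured by FRET fluorescence.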

[13] = target: Progesterone receptor (Homo sapiens) (UniProt P06401); assay: qHTS assay to identify small molecule antagonists of the progesterone receptor (PR) signaling pathway (AID 1346795; active means well fitted inhibition curve with a large enough effect in the signal ratio in the repeat runs, not every such curve was filed as active; the % refers to the signal ratio)
Method in brief: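 Stimulus R5020 at 1 nM final; cells HEK293T PR-UAS-bla; medium with 2% charcoal-stripped FBS; compound exposure 16 hr at 37C, 5% CO2; detection by FRET beta-lactamase substrate, 2 hr, room temperature.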

[14] = qHTS assay to identify small molecule antagonists of the progesterone receptor (PR) signaling pathway - cell viability counter screen (AID 1346798); further: series mostly up to about 92 µM; nearly all actives have a fitted effect of over 50% in size
Method in brief: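 In the same plates used for the beta-lactamase readout, cell viability of compound- and R5020-treated PR-UAS-bla HEK293T cells (16 hr, 37C) was assessed by CellTiter-Glo luminescence.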

[15] = qHTS assay to identify small molecule agonists of the progesterone receptor (PR) signaling pathway - cell viability counter screen (AID 1346799; calls by dose curve; further: nearly all actives have a fitted effect of over 45% in size)
Method in brief: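 Multiplexed viability read: CellTiter-Glo luminescence, 30 min RT, following LiveBLAzer FRET measurement on PR-UAS-bla HEK293T cells exposed to compounds 16 hr.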

[16] = qHTS assay to identify small molecule antagonists of the TGF-beta/Smad signaling pathway - cell viability counter screen (AID 1346824); further: nearly all actives have a fitted effect of over 50% in size
Method in brief: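 Cytotoxicity counter-screen run in the same wells as the beta-lactamase Smad reporter read: CellTiter-Glo luminescence after 30 min at room temperature. HEK 293T SBE-bla cells had 5 hr compound exposure at 37 C with TGF-beta1 (0.25 ng/mL stock).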

[17] = qHTS assay to identify small molecule agonists of the TGF-beta/Smad signaling pathway (AID 1346859; active means well fitted activation curve with a large enough effect in the signal ratio in the repeat runs, not every such curve was filed as active; the % refers to the signal ratio; further: series mostly up to about 77 µM)
Method in brief: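 Screening used HEK 293T SBE-bla cells at 4,000/well. Test agents: 5 hr, 37 C. Detection: FRET substrate, 2 hr RT, then excitation 405 nm with emissions at 460 and 530 nm.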

[18] = target: Thyrotropin-releasing hormone receptor (Homo sapiens) (UniProt P34981); assay: qHTS assay to identify small molecule antagonists of the thyrotropin-releasing hormone receptor (TRHR) signaling pathway (AID 1346877; active means well fitted inhibition curve with a large enough effect in the repeat runs, not every such curve was filed as active; further: series mostly up to about 51 µM)
Sequence of Thyrotropin-releasing hormone receptor (Homo sapiens) (P34981 whole entry, looked up): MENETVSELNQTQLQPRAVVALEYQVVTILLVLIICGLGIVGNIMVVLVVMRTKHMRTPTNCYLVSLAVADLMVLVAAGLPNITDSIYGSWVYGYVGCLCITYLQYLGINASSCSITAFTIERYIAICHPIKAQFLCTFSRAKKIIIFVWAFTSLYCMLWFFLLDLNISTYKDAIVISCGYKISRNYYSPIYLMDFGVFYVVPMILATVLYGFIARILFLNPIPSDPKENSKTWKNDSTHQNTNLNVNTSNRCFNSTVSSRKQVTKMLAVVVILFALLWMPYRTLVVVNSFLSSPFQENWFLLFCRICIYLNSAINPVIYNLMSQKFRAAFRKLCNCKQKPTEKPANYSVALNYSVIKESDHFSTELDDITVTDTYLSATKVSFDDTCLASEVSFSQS
Method in brief: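 TRHR-expressing HEK293 cells were seeded, cultured 18 h at 37 °C, then loaded with calcium dye for 2 h. Compounds were pre-incubated 5 min at room temperature before 1 nM TRH (final) was added, and kinetic fluorescence was recorded for 3 min.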

[19] = qHTS assay to identify small molecule agonists of the TGF-beta/Smad signaling pathway - cell viability counter screen (AID 1346829); further: top concentration of the series differs between compounds; nearly all actives have a fitted effect of over 45% in size
Method in brief: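 In parallel with the Smad reporter read, viability of HEK 293T cells stably carrying SBE-bla is quantified by ATP luminescence following 5 hr compound treatment.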

[20] = target: Androgen receptor (Homo sapiens) (UniProt P10275); assay: qHTS assay to identify small molecule agonists of the androgen receptor (AR) signaling pathway in the presence of an antagonist (AID 1259381; calls by dose curve; further: nearly all actives have a fitted effect of over 15% in size)
Sequence of Androgen receptor (Homo sapiens) (P10275 whole entry, looked up): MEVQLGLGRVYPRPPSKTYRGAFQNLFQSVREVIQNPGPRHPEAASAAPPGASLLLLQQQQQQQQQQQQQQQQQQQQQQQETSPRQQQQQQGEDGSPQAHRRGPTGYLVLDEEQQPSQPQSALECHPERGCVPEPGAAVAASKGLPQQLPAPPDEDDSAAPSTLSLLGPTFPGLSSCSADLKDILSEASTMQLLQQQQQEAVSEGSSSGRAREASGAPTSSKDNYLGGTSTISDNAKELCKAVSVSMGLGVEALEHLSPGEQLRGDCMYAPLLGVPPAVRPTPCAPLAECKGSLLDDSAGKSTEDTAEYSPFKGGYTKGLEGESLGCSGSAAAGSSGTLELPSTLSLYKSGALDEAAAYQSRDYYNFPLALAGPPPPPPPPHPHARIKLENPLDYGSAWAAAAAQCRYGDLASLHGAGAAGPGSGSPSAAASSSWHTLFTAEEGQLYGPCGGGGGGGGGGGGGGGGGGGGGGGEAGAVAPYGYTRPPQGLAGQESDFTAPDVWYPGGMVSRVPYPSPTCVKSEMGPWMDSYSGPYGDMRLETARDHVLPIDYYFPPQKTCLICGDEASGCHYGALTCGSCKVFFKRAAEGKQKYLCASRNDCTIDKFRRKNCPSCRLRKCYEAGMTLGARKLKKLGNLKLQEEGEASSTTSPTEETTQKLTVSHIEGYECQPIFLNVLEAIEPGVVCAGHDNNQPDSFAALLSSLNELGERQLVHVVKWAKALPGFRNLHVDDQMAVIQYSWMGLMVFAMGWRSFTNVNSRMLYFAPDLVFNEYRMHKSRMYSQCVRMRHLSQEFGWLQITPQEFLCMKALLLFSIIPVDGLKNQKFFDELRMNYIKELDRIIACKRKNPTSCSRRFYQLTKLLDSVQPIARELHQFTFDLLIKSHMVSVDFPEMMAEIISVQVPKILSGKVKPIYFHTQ
Method in brief: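 MDA-kb2 human breast carcinoma cells carrying an MMTV-luciferase reporter (AR- and GR-responsive) were treated with compounds at 15 concentrations plus 3.0uM final nilutamide for 16hr at 37C without CO2; luminescence was read after ONE-Glo addition.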

Measured: Potency

O=C1CCCCCCCCCCCN1
not listed: [19] | [20]
inactive: all other assays above

NC(=O)c1ccc(N)cc1
not listed: [11] | [18] | [20]
inactive: all other assays above

CCN(CC)CCNC(=O)c1cc(S(C)(=O)=O)ccc1OC
not listed: [11] | [20]
inactive: all other assays above

NC(=O)Nc1ccccc1
not listed: [18] | [20]
inactive: all other assays above

CCSC(=O)N(CC(C)C)CC(C)C
not listed: [4] | [15] | [18]
inactive: all other assays above

CCCN(CCC)CCc1cccc2c1CC(=O)N2
not listed: [8] | [15] | [20]
inactive: all other assays above

CO/N=C(/C(=O)N[C@@H]1C(=O)N2C(C(=O)OCOC(=O)C(C)(C)C)=C(C)CS[C@H]12)c1csc(N)n1
not listed: [5] | [8] | [13] | [18] | [20]
inactive: all other assays above

CCCCCCOC(=O)CCCCC(=O)OCCCCCC
not listed: [6] | [11] | [20]
inactive: all other assays above

C=CCOCC(CC)(CO)COCC=C
not listed: [8] | [11] | [20]
inactive: all other assays above

O=c1[nH]c(=O)n([C@H]2C[C@H](O)[C@@H](CO)O2)cc1I
not listed: [8] | [12] | [13] | [15] | [18] | [20]
inactive: all other assays above

CN1CCC(=C2c3ccccc3CC(=O)c3sccc32)CC1
not listed: [5] | [18] | [20]
inactive: all other assays above

CCOC(=O)c1ccc(C)cc1
not listed: [9] | [10] | [20]
inactive: all other assays above

O=C(CCCN1CCN(c2ccccn2)CC1)c1ccc(F)cc1
not listed: [6] | [8] | [10] | [20]
inactive: all other assays above

CCC=O
not listed: [8] | [18] | [20]
inactive: all other assays above

Nc1nc2c(ncn2COC(CO)CO)c(=O)[nH]1
not listed: [5] | [20]
inactive: all other assays above
